# Assay results taken from PMC12136788.
# In all, about 5,800 sequences were measured (“enrichment r”: median about 0.54, highest 2% from about 16 on). For the sample, the highest values were picked, then their nearest neighbours and some sequences at random.
# B1: chr20:54218986:54219149:+|CDS|ENSG00000101132|unk|FALSE|unique (ssRNA)
# RNA: GGGAGUUCUACAGUCCGACGAUCAAAUUUGCAAGAAGAAAUUGACGCCUUAGAAUCCAGAGUGGAAUCAAUUCAGCGAGUGUUAGCAGAUUUGAAAGUUCAGUUGUAUGCAAAAUUCGGGAGCAACAUAAACCUUGAAGCUGACAACAGAGGAUUGAGCAUCA
# B2: chr5:136988535:136988636:-|CDS|ENSG00000152377|msi1|total|mutant (ssRNA)
# RNA: GGGAGUUCUACAGUCCGACGAUCGGAAAGCAUCAGGCUUGGUGGCAGCUGAGAUAUGCCUUUUGUUUGGCAGGGUUUGACACCCGCAUCCUGCCCAUCUGCAAGGACUCCCUGGGCUGGAUGUUCAACAAGUUGGACAUGAACCAACAGAGGAUUGAGCAUCA
# B3: ENSG00000107863:be:win_3301|CDS|ENSG00000107863|bound_else_gene|NA|bound_elsewhere_windowed (ssRNA)
# RNA: GGGAGUUCUACAGUCCGACGAUCAAGGAAGAGUCGGAAAGGAAACUUCUCAGUAAAGAUGAUACCAGUCCCCCAAAAGACAAAGGCACAUGGAGAAAAGGCAUUCCAAGUAUCAUGAGAAAGACAUUUGAGAAAAAGCCAACUCAACAGAGGAUUGAGCAUCA
# B4: ENSG00000136451:be:win_2301|3pUTR|ENSG00000136451|bound_else_gene|NA|bound_elsewhere_windowed (ssRNA)
# RNA: GGGAGUUCUACAGUCCGACGAUCAAAAAUCUACAAAUUGUGUUUUGCUAAGAAAAGCCUCAACUGACAGAGGAGAAGUCAAGUGUGUGGACAGGCAAGCUCCUAAUAAACAGAGUCCAGUGGGAUUCCUAUUUAGGAGCCAAGCAACAGAGGAUUGAGCAUCA
# B5: chr10:123166816:123166917:+|3pUTR|ENSG00000154473|unk|FALSE|unique (ssRNA)
# RNA: GGGAGUUCUACAGUCCGACGAUCAAAAACUUAAAGGUAUAUUAGCAGGUUAGCCUUUGUUCUGUGGGAGAUCCAGGCCUUGUUAGAAGGACCAAGGCCAGAAUGCCCAGUUUAGCCUUAGCAUUCAAACCCUUCAUUGUUUUUCAACAGAGGAUUGAGCAUCA
# B6: chr12:48653210:48654175:-|three_prime_utr|ENSG00000139620|control|control|control (ssRNA)
# RNA: GGGAGUUCUACAGUCCGACGAUCGCACCAUUGUCUCAGAGUGGAUUGGCUACUGCAAAUGGGAAGCCAGAACCCACUUCUAUUAGUUGAUAGUUUGGGGAACCAUUUUACUUUGGUGGAUUUAAAUUUCUCGUUCUUCAAAGACAACAGAGGAUUGAGCAUCA
# Target: MSI1 full-length (mouse, UniProt Q61474 1-362)
# Assay: nsRBNS (natural sequence RNA bind-n-seq); RBNS binding buffer (assumed for nsRBNS): 25 mM Tris pH 7.5, 150 mM KCl, 3 mM MgCl2, 0.01% Triton X-100, 500 ug/ml BSA, 20 U/ml SUPERase-In, 4 C; UNK is unkempt and MSI1 is Musashi-1; names of the RNAs are library labels; protein concentration not given here; high values mean tight binding
# Chain of MSI1 full-length (Q61474 whole entry): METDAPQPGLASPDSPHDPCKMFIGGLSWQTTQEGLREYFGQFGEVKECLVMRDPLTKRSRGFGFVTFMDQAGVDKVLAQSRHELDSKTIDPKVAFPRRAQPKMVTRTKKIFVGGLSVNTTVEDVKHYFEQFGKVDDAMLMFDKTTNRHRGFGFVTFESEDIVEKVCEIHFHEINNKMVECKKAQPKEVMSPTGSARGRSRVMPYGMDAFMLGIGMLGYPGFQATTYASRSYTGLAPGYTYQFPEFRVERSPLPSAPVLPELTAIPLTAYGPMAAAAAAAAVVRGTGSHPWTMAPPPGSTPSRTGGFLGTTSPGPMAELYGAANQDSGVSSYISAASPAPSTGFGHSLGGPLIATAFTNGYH
row,Binder,binding signal [enrichment R]
1,B1,0.378
2,B2,0.511
3,B3,0.359
4,B4,0.431
5,B5,5.77
6,B6,0.61
